Data as given in PubChem BioAssay (EPA / NIEHS).
Active and inactive are the calls of the source. Rule for the calls: active = hit-call score of the fitted dose curve at least 0.9, where 1 is the maximum; inactive = score below 0.9.

What follows are compounds tested on growth arrest and DNA damage 45 (GADD45B), GADD45B (gene 4616) (assay: LTEA_HepaRG_GADD45B: Life Technologies and Expression Analysis (LTEA) Assay for growth arrest and DNA damage 45 (GADD45B) using HepaRG (AID 2283461)). Conditions: mRNA level, 48 h; actives raise or lower the signal.
Protocol: LTEA_HepaRG is a cell based, multiplexed-readout assay that uses HepaRG, a human liver cell line, with measurements taken at 48 hours after chemical dosing on a 96-well plate.LTEA_HepaRG_GADD45B is one of 102 assay component(s) measured in the LTEA HepaRG cell culture assay. It is a marker of Cell proliferation, survival, death.Data from the assay component LTEA_HepaRG_GADD45B was analyzed into 1 endpoint. This assay endpoint, LTEA_HepaRG_GADD45B, was analyzed with bidirectional fitting relative to DMSO as the negative control and baseline of activity. Using a type of inducible reporter, measures of mRNA induction for gain or loss-of-signal activity can be used to understand regulation of transcription factor activity. To generalize the intended target to other relatable targets, this assay endpoint is annotated to the mutagenicity response intended target family, where the subfamily is Cell proliferation, survival, death.
A total of 1060 chemcials from the ToxCast library were tested in eight-point concentration-response experiments. Cell culture and cytotoxicity assays were conducted at Thermo Fisher Scientific's Custom Services facility (Madison, WI). A single lot of human HepaRG cells (Thermo Fisher Scientific, Frederick, MD) was used for the cell culture experiments. 96-well format collagen type I coated plates of human HepaRG cells were prepared using established methods. Briefly, cryopreserved HepaRG cells were thawed, plated at a density of approximately 100,000 cells/well in HepaRG Thaw, Plate, and General Purpose media (HPRG770, Thermo Fisher Scientific), and incubated for 48 hours. 0.5% DMSO was selected as vehicle control to balance the requisite need of DMSO in HepaRG cultures to maintain differentiation (for example, baseline metabolism, proportions of hepatocytes vs. cholangiocytes), while enabling further hepatic receptor pathway activation (for example, PXR and CAR) in response to chemical exposure. 48 hours after plating, the culture medium was replaced with HepaRG Serum-Free Incudtion Media. Cells were exposed to each test chemical in duplicate and maintained in CO2 incubators for another 48 hours. Chemical plates were thawed to room temperature and 200x concentrations of treatment groups were prepared. 8-point conentration-reponse curves were made with the highest exposure at 100 uM, followed by half-log dilutions, all in 0.5% DMSO. Each test plate contained variouse controls, induction positive controls (1mM phenobarbital), cytotoxicity positive controls ([…] aflatoxin B1), vehicle controls (0.5% DMSO), and total lysis controls (0.5% DMSO). Cell morphology images were taken using an Essen IncuCyte FLR automated microscope, with six 96-well plates imaged in about 24 minutes. Images were captured and exported and JPEG files. Spent culture media was transfered to black-well plates for the LDH assay, and remaining media was sorted at -80 C for later use. Cells were treated with RLT buffer and frozen until shipped for gene expression analysis. Total RNA was isolated from the cell suspension in 75 uL of Buffer RLT (Qiagen, Germantown, MD 20874) by Quintiles/Expression Analysis (Durham, NC) using a custom isolation procedure. Total RNA from each plate well was transferred to a preamplification plate. Fluidigm's 96.96 Dynamic ArrayTM (Fluidigm, Amsterdam, the Netherlands) technology was used for gene expression analyses by quantitative reverse transcription polymerase chain reaction (qRT-PCR, performed by Quintiles/Expression Analysis, Durham, NC)89. Standard TaqManTM Assays (Applied Biosystems/ThermoFisher Scientific, Foster City, CA) were used to assess the expression of 93 genes selected based on their selectivity and sensitivity to important hepatic receptors known to be modulated by environmental chemicals; importance in human hepatocyte functionality; and hepatotoxicity. […]

Row | Structure (SMILES) | outcome | AC50
1 | CCC1(c2ccccc2)C(=O)N=C(O)NC1=O (stereo not given) | inactive | –
2 | CN(C)C(=O)Cl | inactive | –
3 | CCN(CC)c1ccccc1 | inactive | –
4 | O=C(O)C1C(C(=O)O)C2(Cl)C(Cl)=C(Cl)C1(Cl)C2(Cl)Cl (stereo not given) | inactive | –
5 | CC(C)(C)c1ccc(O)cc1 | inactive | –
6 | CCCCN(CCCC)N=O | inactive | –
7 | CC(C)(C)OOC(C)(C)C | inactive | –
8 | Cc1ccc([N+](=O)[O-])cc1C | inactive | –
9 | CC(Cc1ccc(OCC(=O)O)cc1)NCC(O)c1csc(C(F)(F)F)n1 (stereo not given) | inactive | –
10 | OCC1CO1 (stereo not given) | inactive | –
11 | c1cc2c3c(cccc3c1)CC2 | inactive | –
12 | c1ccc2c(c1)Nc1ccccc1S2 | – | 85.3 µM (active)
13 | Nc1ccc2ccccc2c1 | inactive | –
14 | Cc1ccc(N)cc1N | inactive | –
15 | CC(Cl)(Cl)C(=O)O | inactive | –
16 | c1nc[nH]n1 | inactive | –
17 | CCCCN(CCCC)SN(C)C(=O)Oc1cccc2c1OC(C)(C)C2 | inactive | –
18 | O=[N+]([O-])c1ccc(Cl)c(Cl)c1 | inactive | –
19 | CCNc1nc(Cl)nc(NC(C)(C)C)n1 | inactive | –
20 | Cc1ccc(O)cc1C | inactive | –

Row | Structure (SMILES) | outcome | AC50
21 | ClC(Cl)(Cl)c1ccccc1 | inactive | –
22 | Nc1ccc(Cl)cc1 | inactive | –
23 | CCOP(=S)(Oc1ccc([N+](=O)[O-])cc1)c1ccccc1 (stereo not given) | inactive | –
24 | COCCOCCO | inactive | –
25 | O=P(Oc1ccccc1)(Oc1ccccc1)Oc1ccccc1 | inactive | –
26 | CCCN(CCC)c1c([N+](=O)[O-])cc(C(C)C)cc1[N+](=O)[O-] | inactive | –
27 | O=P1(N(CCCl)CCCl)NCCCO1 (stereo not given) | inactive | –
28 | CCC(C)(C)c1ccc(O)cc1 | inactive | –
29 | CCOP(=S)(OCC)SCSCC | inactive | –
30 | CCOS(=O)(=O)OCC | inactive | –
31 | O=C(O)C(Cl)Cl | inactive | –
32 | ClC(Cl)c1ccccc1 | inactive | –
33 | Nc1cc2c3c(c1)C(c1ccccc1)=N[C@@H](NC(=O)c1cccnc1)C(=O)N3CC2 | inactive | –
34 | CCCCc1ccccc1 | inactive | –
35 | O=[N+]([O-])c1ccccc1 | inactive | –
36 | [N-]=[N+]=[N-] | inactive | –
37 | CCOC(=O)c1ccccc1C(=O)OCC | inactive | –
38 | CCCCCCCc1ccc(O)cc1 | inactive | –
39 | ClC1=C(Cl)C2(Cl)C3C(Cl)C(Cl)CC3C1(Cl)C2(Cl)Cl (stereo not given) | inactive | –
40 | c1ccc(OP(Oc2ccccc2)Oc2ccccc2)cc1 | inactive | –
